Rows were chosen to be rich in hits. Some 28% of all compounds tested hit in one or more screens of this group.
CYP2C19 activ – increases human CYP2C19 enzyme activity; 96,000 tested, under 10 active; recombinant CYP2C19, luciferin-H EGE luminescence; hits give high values; 0 = fully inhibited enzyme, 1 = untreated enzyme; activation factor at 5 µM; AID 1025;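 active means activation factor of at least 2 at 5 µM in the primary screen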;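 further: 0 = wells with 2.5 mM tranylcypromine and 1 = vehicle-only wells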
CYP2C19 inh – blocks human cytochrome P450 2C19; hit rate 21% among 96,000; inhibition, % at 5 µM; AID 778; CYP2C19 Supersomes, luciferin-H EGE luminescence, 30 min; P33261;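 active means CYP2C19 inhibition above a set limit at 5 µM in the primary screen, cut at about 50% in these data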;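 further: plate controls were negative control wells for no effect and 2.5 mM tranylcypromine positive control for full effect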
CYP2C9 activ – increases human cytochrome P450 2C9 activity. P11712. recombinant CYP2C9, luciferin-H conversion, luminescence; hits give high values; factor 1 = untreated enzyme, 0 = blocked. activation factor at 5 µM. hit rate 1.4% among 96,000. AID 1024;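 active means activation factor of 2 or more for CYP2C9 at a 5 µM dose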;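 further: 0 = sulfaphenazole-blocked wells and 1 = vehicle-only wells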
Target sequence (P11712 whole entry, looked up): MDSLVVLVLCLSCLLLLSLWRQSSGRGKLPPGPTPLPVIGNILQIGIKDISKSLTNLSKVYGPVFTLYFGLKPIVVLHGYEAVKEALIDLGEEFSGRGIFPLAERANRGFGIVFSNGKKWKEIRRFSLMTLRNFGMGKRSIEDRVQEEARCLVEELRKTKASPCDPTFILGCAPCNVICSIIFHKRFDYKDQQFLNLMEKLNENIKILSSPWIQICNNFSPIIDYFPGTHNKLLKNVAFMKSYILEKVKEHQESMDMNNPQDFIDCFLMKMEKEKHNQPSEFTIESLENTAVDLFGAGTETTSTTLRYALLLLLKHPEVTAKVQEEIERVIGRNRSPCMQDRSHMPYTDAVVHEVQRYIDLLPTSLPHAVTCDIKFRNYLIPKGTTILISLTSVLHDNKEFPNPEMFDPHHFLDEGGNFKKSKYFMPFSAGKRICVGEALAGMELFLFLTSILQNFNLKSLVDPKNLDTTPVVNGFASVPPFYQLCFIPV
DAT uptake mod – changed human dopamine transporter uptake under cocaine IC80 | LLC-PK1 hDAT cells, [14C]-dopamine uptake with cocaine IC80; actives deviate in either direction | B-score at 10 µM | hit rate 1.3% among 110,000 | AID 449768;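 active means Z score or B-score, a plate-position-corrected score, falls beyond the plate's 99.7% confidence bounds, in either direction; inactive means both scores lie inside the 99.7% bounds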;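 further: scored against the spread of the other compound wells on the same plate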
D1 mod – allosteric modulators of human D1 dopamine receptor; P21728; HEK293 D1, CRE-luciferase, dopamine EC30 potentiation; actives deviate in either direction; B-score at 10 µM; hit rate 5.9% among 58,000; AID 641;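 active means luminescence count or its row- and column-corrected plate score outside the 99.7% band of the plate's sample wells, on either side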
CYP2C9 inhib – human CYP2C9 inhibition. CYP2C9 Supersomes, luciferin-H conversion, luminescence. inhibition, % at 5 µM. hit rate 20% among 96,000. AID 777;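 active means blocking of liver enzyme CYP2C9 beyond about 50% at 5 µM, limit read from the data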
* = called active by the depositor; . = no result given.

SMILES | CYP2C19 activ | CYP2C19 inh | CYP2C9 activ | DAT uptake mod | D1 mod | CYP2C9 inhib
COc1cc2c(C(=O)N3CCN(c4cccc(Cl)c4)CC3)cn(CC(C)C)c(=O)c2cc1OC | 0.7 | 25.4 | 0.4 | 1.07 | . | 57.9*
O=C1/C(=C\c2ccccc2)CCc2c1[nH]c1ccccc21 | 0.1 | 91.0* | 0.7 | 0.692 | . | 26.0
NCCCCc1cn(CC(=O)N2CCNCC2)nn1 | . | . | . | -0.178 | . | .
CSCCC1NC(=O)NC1=O (stereo not given) | 1.1 | -10.0 | 1.2 | -0.336 | 0.703 | -15.2
COC(=O)CN(c1cc(C(F)(F)F)ccc1Cl)S(C)(=O)=O | 0.4 | 55.6* | 1 | 0.174 | 0.0411 | 1.6
Cc1ccc(S(=O)(=O)N2CCCC2C(=O)Nc2nc3ccccc3s2)cc1 (stereo not given) | 0 | 96.8* | 0.1 | 0.115 | 0.281 | 85.5*
O=C(c1cc2n(n1)C(C(F)(F)F)CC(c1ccco1)N2)N1CCc2ccccc2C1 (stereo not given) | 0.9 | 12.0 | 0.6 | 0.885 | -0.231 | 40.2
Cc1ccc2c(c1)c1c(n2CC(O)Cn2nc(C)c(Br)c2C)C(=O)CCC1 (stereo not given) | 0.9 | 10.9 | 0.9 | 0.22 | 0.463 | 7.3
CCOC(=O)C1CCCN(c2nc3ccccc3nc2C(C#N)C(=O)OCCOC)C1 (stereo not given) | 0.8 | 21.8 | 0.6 | 1.33 | 2.05 | 35.2
CN1CCc2c(sc3ncn4nc(-c5ccccc5O)nc4c23)C1 | 0.8 | 20.1 | 0.6 | . | . | 36.1
COC(=O)Cc1ccc(NC(=O)c2ccc(Br)o2)cc1 | 0.6 | 39.9 | 0.6 | 2.45 | -0.888 | 36.0
CC1=C(C(=O)N(C)C)C(c2cccc(Cl)c2)NC(=O)N1 (stereo not given) | 1 | 4.7 | 1 | 0.876 | 0.00065 | -1.3
Cc1nc(CSc2ccc(Cl)cc2)cc(N2CCOCC2)n1 | 0.1 | 94.3* | 0.9 | 0.121 | . | 12.2
CCCSc1nc(=O)n2cccc(C)c2n1 | 1 | 0.2 | 0.8 | 0.295 | . | 19.2
COc1ccccc1NS(=O)(=O)c1cccc(C(=O)N/N=C(\C)c2ccc(-n3ccnc3)cc2)c1 | 0 | 99.8* | 0 | -0.0254 | . | 99.3*
CCOC(=O)c1csc(NC(=O)CSc2nnnn2CC)n1 | 1 | 3.9 | 0.9 | -0.0221 | -0.0166 | 7.8
C=CCN(C(=O)CN1CCOCC1)c1nc(C)c(-c2ccccc2)s1 | 0.3 | 69.5* | 0.7 | 0.0978 | -0.19 | 32.3
Cn1c(SCc2ccc(C#N)cc2Cl)nc2ccccc21 | 0.4 | 56.8* | 0.7 | 0.222 | -0.0436 | 32.9
COC(=O)Cc1n[nH]c(=O)c2ccccc12 | 1 | -3.7 | 0.9 | -0.039 | . | 6.8
C#Cc1ccc([C@@H]2C=C(C(=O)NCc3ccccc3)O[C@H](OCCCCO)C2)cc1 | . | . | . | 0.278 | . | .
Cc1ccc(S(=O)(=O)Nc2ccc3nc(-c4cccn4C)[nH]c3c2)cc1 | 0 | 100.0* | 0 | -2.87* | 0.416 | 100.0*
O=C(CN1CCC(C(O)(c2ccccc2)c2ccccc2)CC1)Nc1cc(Cl)ccc1Cl | 0.8 | 16.9 | 0.4 | -0.414 | . | 64.7*
COc1ccc(C(=O)NCC(=O)n2nc(C)cc2C)cc1OC | 1.2 | -19.9 | 2* | -0.322 | . | -95.5
COc1ccccc1NC(=O)c1cccc(NC(=O)c2ccco2)c1 | 1 | 2.2 | 2.8* | 0.681 | . | -176.1
CCOC(=O)c1sc(NC(=S)NC(=O)CC(C)C)cc1C | 1.1 | -8.2 | 1.1 | 0.0253 | . | -8.1
SMILES | CYP2C19 activ | CYP2C19 inh | CYP2C9 activ | DAT uptake mod | D1 mod | CYP2C9 inhib
CCN(CC)CCN(C)Cc1ccc(Br)cc1 | 0.9 | 9.4 | 1 | 1.03 | . | -0.2
O=C(c1cc2ccccc2oc1=O)N(Cc1ccco1)Cc1cccs1 | 0.7 | 33.3 | 0.3 | 0.781 | -0.0681 | 66.0*
O=C(Nc1ccc(Cl)c(Cl)c1)OCc1cccnc1 | 0.4 | 63.6* | 0.5 | -1.77 | 1.43 | 46.6
O=C(Cn1nc(C(F)(F)F)c2c1CCC2)N1CCN(c2ccccc2)CC1 | 0.1 | 88.9* | 2.3* | -0.00554 | -0.406 | -125.9
CCN(CC)CC(=O)Nc1ccc(C)cc1Br | 0.5 | 49.9 | 0.4 | 1.25 | -0.401 | 61.5*
Cc1ccc(-c2cc(C(=O)Nc3cc(C)ccc3C)[nH]n2)c(O)c1 | . | . | . | 0.689 | -0.185 | .
CCC(=NCc1ccccc1)C1=C(O)C(C(=O)OC)C(C)(C)CC1=O (stereo not given) | 0 | 97.1* | 0.1 | -0.00892 | -0.0982 | 86.3*
CCOC(=O)c1c(NC(=O)C(C)NCc2ccco2)sc2c1CCC(C)C2 (stereo not given) | 0.8 | 24.6 | 0.6 | -0.254 | . | 37.2
CCOC(=O)c1nnc(-c2ccccc2)o1 | 1.1 | -5.3 | 1.1 | -0.505 | -0.776 | -6.0
Cc1ccc(NC(=O)c2ccc3c(c2)OCCO3)cc1 | 0.9 | 7.2 | 0.9 | -0.475 | . | 13.8
CC(C)c1ccc(OC(=O)NCCO)cc1 | 0.5 | 49.3 | 1.1 | -0.758 | -0.29 | -10.0
COc1ccc(C(=O)COC(=O)CN2C(=O)NC(C)(C)C2=O)cc1OC | 1 | 2.9 | 1.1 | 0.205 | 1.69 | -6.9
COc1cccc(NC2SC(=O)N(c3ccccc3)C2=O)c1 (stereo not given) | 1.1 | -5.6 | 0.8 | -0.803 | 0.286 | 22.4
CCn1c(SC(C)C(=O)O)nnc1-c1cccnc1 (stereo not given) | 0.8 | 18.8 | 0.9 | 0.573 | . | 9.3
O=C(c1cnn2c1NC(c1ccco1)CC2C(F)(F)F)N1CCN(c2cccc(Cl)c2)CC1 (stereo not given) | 0.2 | 80.7* | 0.2 | 0.381 | -0.76 | 75.4*
COC(=O)c1ccc(CSc2nc3sc4c(c3c(=O)n2C)CCCC4)o1 | 0.2 | 84.0* | 0.1 | -0.855 | 0.615 | 93.6*
COc1cc(NC(=O)c2ccc(S(=O)(=O)N(C)C)cc2)cc(OC)c1OC | 0.9 | 9.0 | 0.9 | 1.52 | -0.594 | 12.6
CC(NC(=O)c1cc2sccc2n1C)c1ccc2c(c1)OCCO2 (stereo not given) | 0.8 | 22.5 | 0.2 | . | 0.429 | 81.6*
Cc1sc2nc(CN(Cc3cccs3)C(=O)C3CC3)[nH]c(=O)c2c1C | 0 | 97.4* | 0.1 | -0.449 | 0.113 | 88.4*
COc1ccc(N=CC2=C(Nc3ccc(OC)cc3)c3c(C)nn(-c4ccccn4)c3CC2)cc1 | . | . | . | -0.002 | . | .
O=C(OCc1nnc(-c2ccccc2)o1)c1ccc2c(c1)OCO2 | 0.3 | 65.4* | 0.2 | -0.318 | 0.202 | 81.2*
Nc1nc(C2CCCN2S(=O)(=O)c2ccc(Cl)cc2)cs1 (stereo not given) | 0.2 | 80.2* | 0.9 | -0.116 | 0.136 | 11.3
Cc1ccc(Cn2nnc3c(=O)n(CC(=O)NCc4ccc5c(c4)OCO5)cnc32)cc1 | . | . | . | 0.397 | 0.93 | .
O=C(NCC1CCCO1)c1ccc(NC(=O)C2C3C=CC(C3)C2C(=O)O)cc1 (stereo not given) | 1 | 1.3 | 0.9 | -0.861 | . | 8.5
COCCCNC(=O)c1ccc(Cn2c(=O)c3ccccc3n(Cc3ccccc3C#N)c2=O)cc1 | 0.5 | 51.9* | 0.4 | 0.334 | . | 59.4*
SMILES | CYP2C19 activ | CYP2C19 inh | CYP2C9 activ | DAT uptake mod | D1 mod | CYP2C9 inhib
COc1cc2c(cc1OC)-c1cc(OCCN3CCOCC3)nc(=O)n1CC2 | 1 | 1.3 | 1 | -0.321 | 2.97 | -1.5
O=C1NC(=S)N/C1=C/c1cc([N+](=O)[O-])ccc1O | 1 | 4.2 | 0.7 | -2.13* | . | 32.6
CC(=O)Nc1ccc(C(=O)NC(CC(=O)O)c2ccc(Cl)cc2)cc1 (stereo not given) | 1.1 | -7.3 | 1 | -0.348 | . | 1.8
Nc1nonc1-c1noc(CCCN2C(=O)c3ccccc3C2=O)n1 | 0.4 | 56.9* | 0.9 | 0.26 | 0.777 | 12.1
CCOc1cc(NC(=S)Nc2ccccc2)c(OCC)cc1NC(=O)c1ccccc1 | 1.1 | -6.0 | 1 | -0.184 | . | 4.2
COc1ccc(S(=O)(=O)N[C@@H](Cc2ccc(Cl)cc2)C(=O)N2CC[C@@]3(O)CCCC[C@H]3C2)cc1 | 0.6 | 43.7 | 0.7 | 0.919 | . | 31.4
